T1: UNK ZnF1-3 (human, UniProt Q9C0B0 31-174)
T1 sequence: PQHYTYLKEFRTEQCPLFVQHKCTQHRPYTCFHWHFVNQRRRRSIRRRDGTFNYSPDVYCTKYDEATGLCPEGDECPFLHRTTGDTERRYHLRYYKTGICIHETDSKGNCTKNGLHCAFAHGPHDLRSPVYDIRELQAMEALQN

B1: chr18:35731670:35731671:+_ENSMUSG00000037236_ENSMUST00000166793|perfect_dup|motif|central (ssRNA)
RNA: GGGAGUUCUACAGUCCGACGAUCUGACCCUGUGAGUCCCUACUGAGAGAUGACUGCUGGAAUGACUUGGACAUUGUAGAACGGGCUCUUGUCUAUUUUAUAGAUUAAAAAAAAAAAUUUUUUUAAAGACGGCCAAAAAGAAAGCAACAGAGGAUUGAGCAUCA
B2: chr16:20683585:20683586:+_ENSMUSG00000045983_ENSMUST00000044783|mus_mus|motif|central (ssRNA)
RNA: GGGAGUUCUACAGUCCGACGAUCUAUUGCUUCUGUUAACAUCUUCAACUUGAAUAACUCUCCAAUAAACUUGAUAUUCCCGGAAGAGCGCCGCCUAGCUAUGUCCCGGGCUUCUUCUAGCUCUUCUUUCAGGCGUCCCCGUUCCAACAGAGGAUUGAGCAUCA
B3: chr17:24706804:24706805:+_ENSMUSG00000032855_ENSMUST00000035565|mus_hu|FALSE|FALSE (ssRNA)
RNA: GGGAGUUCUACAGUCCGACGAUCGCAGCCGGGCACGAAGGUGGCCACCAGGGCAGGGCAGACAUUCUCAAAGCGGGCGCUGACACUGCCCCCAGGCCAGCGAGCCGUGGCCGUGGCGUUGGCACCAGAGUCCACCUGGAGCACCAACAGAGGAUUGAGCAUCA
B4: chr7:17149110:17149111:-_ENSMUSG00000058230_ENSMUST00000075845|mus_hu|FALSE|FALSE (ssRNA)
RNA: GGGAGUUCUACAGUCCGACGAUCAAUAUCCAUGUAUACAGAUUCCUCCAGCCACUGGUAGAAAUCCUCAUUCAUAAUAAAACUACGGGCCUCUUCCCAAGGCUUUCCGGGAGUUAUGAAAGGAGAAGUCUCCAGGUUUUCUUUCAACAGAGGAUUGAGCAUCA
B5: chr5:141234466:141234467:-_ENSMUSG00000000149_ENSMUST00000000153|mus_hu|motif|central (ssRNA)
RNA: GGGAGUUCUACAGUCCGACGAUCUAAUAAAAAAGACAAUAAGGAUUAACAGUGAAAUUAAAAUUAAAAAAUACAAAAGCCGGAGGUUCUGGAGACAAAACUGACUAGAGUCUAUGUGUAGCCAAGUUGUGAAUGACAGUUUAGCAACAGAGGAUUGAGCAUCA
B6: chr5:141234466:141234467:-_ENSMUSG00000000149_ENSMUST00000000153|mus_hu|FALSE|FALSE (ssRNA)
RNA: B5 RNA with G81U, G82A
B7: chr12:8504966:8504967:-_ENSMUSG00000054364_ENSMUST00000067384|mus_hu|FALSE|FALSE (ssRNA)
RNA: GGGAGUUCUACAGUCCGACGAUCACAAGUGUGGUCAGAAUGCUACUGUCGUAUGCAAAUGACGAGUGCAUUAAGUGUCAAACAAUGAAACAAUUGUGCAAAGAAUAAAAAAACAAAUUUUAGCCUUUAAAUAAAUCAAAUAACCAACAGAGGAUUGAGCAUCA
B8: 83879064_83879184_615_CDS_ENSMUSG00000030016_ENSMUST00000032088|mouse|control|control (ssRNA)
RNA: GGGAGUUCUACAGUCCGACGAUCUGGAGUUAUAUGAGACUCAUCAUCCCACCGACUACCAUGAGGCUUCCCCUUCUUUUGUUGUGCUUCAGGAAAAUCCAAUUUUUCUUUGGUUAAUCUUGGAUCGGUUCGGUGUUGAGUUACCAACAGAGGAUUGAGCAUCA
B9: chrX:20248820:20248821:+_ENSMUSG00000001924_ENSMUST00000001989|mus_mus|mus_mus_mus_hu_True|58_98 (ssRNA)
RNA: GGGAGUUCUACAGUCCGACGAUCGGCGAAGUCCGUCAUCACAAAGUCAGGUUCUGCCAGUGAGGCCACCAAGGAUUUAAAACUAAUCUUCUUAGGUACUUUGACCUGACUGACGAUGCCUCCACGGAUGUAGUCGGAGAAGUUCAACAGAGGAUUGAGCAUCA
B10: chr17:35253193:35253194:-_ENSMUSG00000024387_ENSMUST00000025246|mus_mus|FALSE|FALSE (ssRNA)
RNA: GGGAGUUCUACAGUCCGACGAUCGGCCUUUUCUUCCUUUAUUUCAUAUUCCCACCACAGUAACAAUUCCUUUAAUUUAAACUAAAAACCAUAGACUUCCUGAAAGGGUGGCAGCAGAGGAAUGGUGGUGUCACAGACAGAGGGCAACAGAGGAUUGAGCAUCA
B11: chr16:45382771:45382772:-_ENSMUSG00000022661_ENSMUST00000163230|mus_mus|mus_mus_mus_hu_True|18_48 (ssRNA)
RNA: GGGAGUUCUACAGUCCGACGAUCCUGGGUCAUGUUAUAAGACAAAUGGACAGGGAGGGCAUGCUUCUCAAAAAAUGUGAGCUAUUGACUAAGACUAACAAUAUUUAUCUAGCUAUAUAAAAAUAAGAAAUGAAUAAGUUAAGACAACAGAGGAUUGAGCAUCA
B12: chr16:45382771:45382772:-_ENSMUSG00000022661_ENSMUST00000163230|mus_mus|mus_mus_mus_hu_True|18_18 (ssRNA)
RNA: B11 RNA with A87U
B13: chr16:45382771:45382772:-_ENSMUSG00000022661_ENSMUST00000163230|mus_mus|mus_mus_mus_hu_True|1_48 (ssRNA)
RNA: GGGAGUUCUACAGUCCGACGAUCCUGGGUCAUGUUAUAAGACAAAUGGACAGGGAGGGCAUGCUUCUCAAAAAAUGUGAGCUAUUGACUAAGACUAACAAUAUUUAUCUAGCUAUAAAAAUAAGUUAAAUGAAUAAACAUUACCAACAGAGGAUUGAGCAUCA
B14: chr16:45382771:45382772:-_ENSMUSG00000022661_ENSMUST00000163230|mus_mus|mus_mus_mus_hu_True|18_58 (ssRNA)
RNA: B11 RNA with G80A, U84C, G86C, A87U
B15: chr16:45382771:45382772:-_ENSMUSG00000022661_ENSMUST00000163230|mus_mus|mus_mus_mus_hu_True|18_98 (ssRNA)
RNA: B11 RNA with A38G, A39G, A41C, A43C, A87U
B16: chr16:45382771:45382772:-_ENSMUSG00000022661_ENSMUST00000163230|mus_mus|mus_mus_mus_hu_True|1_18 (ssRNA)
RNA: B13 RNA with A87U, A117U, U121A, A123U, G124A, U125A, U126G

The values that follow come from article PMC12136788.

Where a chain is given by its changes, count along the chain named. The full ranking holds about 24,000 sequences; the median of “enrichment r” is about 0.99, and the highest 2% start at about 3.7. Shown is part of a subset that was picked to be rich in the highest values.

The target of the assay is T1, UNK ZnF1-3. Description: nsRBNS (natural sequence RNA bind-n-seq); RBNS binding buffer (assumed for nsRBNS): 25 mM Tris pH 7.5, 150 mM KCl, 3 mM MgCl2, 0.01% Triton X-100, 500 ug/ml BSA, 20 U/ml SUPERase-In, 4 C; UNK is unkempt and MSI1 is Musashi-1; names of the RNAs are library labels; protein concentration not given here; high values mean tight binding.
The molecule B1 returned a binding signal of 3.64 enrichment R.

As for B2, the binding signal was 0.438 enrichment R.

As to B3, the binding signal came out at 0.934 enrichment R.

Molecule B4 came in with a binding signal of 0.85 enrichment R.

As to B5, the binding signal was 13.3 enrichment R.

On to B6, for which the binding signal was 9.17 enrichment R.

Regarding B7, the binding signal worked out at 2.25 enrichment R.

Consider B8, for which the binding signal was 0.468 enrichment R.

With B9, the binding signal worked out at 0.876 enrichment R.

In turn, B10 registered a binding signal of 1.66 enrichment R.

Molecule B11 gave a binding signal of 5.66 enrichment R.

B12 returned a binding signal of 5.7 enrichment R.

The molecule B13 came in with a binding signal of 3.57 enrichment R.

Regarding B14, the binding signal was found to be 7.97 enrichment R.

In turn, B15 registered a binding signal of 5.27 enrichment R.

In the case of B16, the binding signal was found to be 2.42 enrichment R.
